Each structure is given as a SMILES string. Records with an inconclusive call do not appear. Active and inactive are the calls of the source. The calls were made as follows, unless noted: active = hit-call score of the fitted dose curve at least 0.9, where 1 is the maximum; inconclusive = response in the unintended direction; inactive = score below 0.9.

Assay [1] in a line: BSK_SAg_PBMCCytotoxicity: PBMC Cytotoxicity Assessment in the BioMAP Diversity Plus: SAg Assay (AID 2283093; active = hit-call score of the fitted dose curve at least 0.9, where 1 is the maximum; inactive = score below 0.9;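 also: PBMC viability measured as Alamar Blue reduction fluorescence at 546/580 nm; fitted both ways against DMSO so a hit may be loss or gain of signal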;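 as to AC50: PBMC superantigen activated with SEB plus TSST-1 one hour after compound addition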). As to conditions: primary human HUVEC with PBMC. In short, it runs like this:
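Alamar Blue reduction (6 h, ex/em 546/580 nm) read after 90 h culture of PBMC pre-dosed 1 h then stimulated with SEB plus TSST-1, 20 ng/mL each. Gain or loss of signal fitted relative to DMSO.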

Read-out in assay [2]: Interleukin-8 (IL8), CXCL8 (gene 3576)
The assay is described as follows: BSK_SAg_IL8: BioMAP Diversity Plus: SAg Assay for Interleukin-8 (IL8) Biomarker Activity (AID 2283094; active = hit-call score of the fitted dose curve at least 0.9, where 1 is the maximum; inactive = score below 0.9). As to conditions: primary human HUVEC with PBMC; actives raise or lower the signal. The method, boiled down: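 Primary human endothelial cells with PBMC, exposed 24 h; IL-8 determined by ELISA, analysed bidirectionally relative to DMSO.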

Assay [3] in a line: BSK_SAg_Proliferation: Cell Proliferation Assessment in the BioMAP Diversity Plus: SAg Assay (AID 2283095; active = hit-call score of the fitted dose curve at least 0.9, where 1 is the maximum; inactive = score below 0.9;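 also: relative cell number as total protein by SRB absorbance in sub-confluent culture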). As to conditions: primary human HUVEC with PBMC. The method, boiled down:
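A human primary co-culture of umbilical vein endothelium and blood mononuclear cells receives compound; relative cell number is quantified at 96 h by SRB staining and 560 nm absorbance, with DMSO-referenced bidirectional curve fitting.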

Assay [4] can be described thus: BSK_SAg_SRB: Viability Assessment in the BioMAP Diversity Plus: SAg Assay (AID 2283096; active = hit-call score of the fitted dose curve at least 0.9, where 1 is the maximum; inactive = score below 0.9;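 also: cells read one day after compound addition; hits may be either gain or loss of signal compared with DMSO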). As to conditions: primary human HUVEC with PBMC. The method, boiled down: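 SRB absorbance at 560 nm served as the viability read-out. Cells (HUVEC plus peripheral blood mononuclear cells) were TCA-fixed and stained 24 h post-dosing; activity fitted in both directions against DMSO controls.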

Assay [5] deals with human Ephrin type-A Receptor 1 (EphA1), EPHA1 (gene 2041) (UniProt P21709). Put plainly: NVS_ENZ_hEphA1: NovaScreen (NVS) Enzymatic Assay for human Ephrin type-A Receptor 1 (EphA1) (AID 2283158).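 Also: activity is signal loss versus DMSO meaning EphA1 kinase inhibition.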 The method, boiled down:
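Fluorescent substrate conversion, resolved by mobility-shift separation, measured 1 hour post-dosing using recombinant enzyme; signal loss relative to DMSO baseline. Single-concentration duplicates at 25 uM preceded singleton concentration series topping at 50 uM.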

In assay [6] the target is human Matrix Metalloproteinase-9 (MMP9), MMP9 (gene 4318) (UniProt P14780). The assay is described as follows: NVS_ENZ_hMMP9: NovaScreen (NVS) Enzymatic Assay for human Matrix Metalloproteinase-9 (MMP9) (AID 2283190).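 Also: cell-free recombinant MMP9 protease activity read by fluorescent substrate signal; active means inhibition seen as loss of fluorescence signal versus DMSO.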 In short, it runs like this:
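Screening concentration 25 uM, duplicate wells, then dose series for confirmation. Cell-free enzymatic reaction measured by fluorescence intensity 1 h post-dosing; decreased signal versus DMSO taken as activity.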

For assay [7], the target named is sheep Cyclooxygenase-1 (Cox1), PTGS1 (gene 443551) (UniProt P05979). Put plainly: NVS_ENZ_oCOX1: NovaScreen (NVS) Enzymatic Assay for sheep Cyclooxygenase-1 (Cox1) (AID 2283239).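 Also: actives reduce cyclooxygenase activity so potencies are for inhibitors.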 The method, boiled down:
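Colorimetric enzyme readout using sheep seminal-vesicle cyclooxygenase-1, measured 0.66 h post-dosing. Single-concentration duplicates at 25 uM first, then concentration series for actives, with DMSO as baseline and plate controls.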

For assay [8], the target named is human CYP19A1, CYP19A1 (gene 1588) (UniProt P11511). The assay is described as follows: NVS_ADME_hCYP19A1: NovaScreen (NVS) CYP450-related Enzyme Activity (ADME) Assay for human CYP19A1 (AID 2283098).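 As to AC50: potency for inhibitors seen as loss of fluorescent enzyme signal.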 The method, boiled down:
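Primary testing was in duplicate at a single 10 uM concentration, with actives followed up in concentration-response series. Fluorescence read-out of recombinant enzyme activity at 0.5 h, cell-free. Acetonitrile was the negative-control baseline.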

The target in assay [9] is guinea pig Leukotriene D4 Receptor (LTD4), CYSLTR1 (gene 100135514) (UniProt Q2NNR5). The assay is described as follows: NVS_GPCR_gLTD4: NovaScreen (NVS) G Protein-Coupled Receptor Assay for guinea pig Leukotriene D4 Receptor (LTD4) (AID 2283248). In short, it runs like this:
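Guinea pig lung membrane preparation; bound radioligand measured by filter scintillation after 1 h, loss of signal versus DMSO marking displacement. Compounds tested at 25 uM in duplicate, hits retested to max 50 uM.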

Assay [10] addresses human Beta-secretase (BACE), BACE1 (gene 23621) (UniProt P56817). The assay is described as follows: NVS_ENZ_hBACE: NovaScreen (NVS) Enzymatic Assay for human Beta-secretase (BACE) (AID 2283140).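 Also: hits are inhibitors that reduce fluorescent substrate signal versus DMSO.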 In short, it runs like this: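 Enzyme activity of SF9-produced BACE1 is measured cell-free by fluorescence, 1 hour post dosing, normalised to DMSO. Screening used 25 uM in duplicate, with concentration-response follow-up for actives.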

Assay [11] concerns the target human Phosphodiesterase 10 (PDE10), PDE10A (gene 10846) (UniProt Q9Y233). Put plainly: NVS_ENZ_hPDE10: NovaScreen (NVS) Enzymatic Assay for human Phosphodiesterase 10 (PDE10) (AID 2283195). In short, it runs like this:
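Fluorescence readout after mobility-shift separation of substrate and product, 1 h reaction with recombinant human enzyme. Single-concentration duplicates at 25 uM, then concentration-response up to 50 uM for chemicals reaching threshold; DMSO baseline.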

The target in assay [12] is human Dual Specificity Protein Phosphatase 3 (DUSP3), DUSP3 (gene 1845) (UniProt P51452). Put plainly: NVS_ENZ_hDUSP3: NovaScreen (NVS) Enzymatic Assay for human Dual Specificity Protein Phosphatase 3 (DUSP3) (AID 2283152). The method, boiled down: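 Cell-free fluorescence-intensity enzyme activity assay with recombinant protein and substrate; loss of signal fitted relative to DMSO baseline. Primary screen in duplicate at 25 uM, actives then run in concentration series; measured 0 h after dosing.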

The target of assay [13] is human Vascular Endothelial Growth Factor Receptor 1 (VEGFR1), FLT1 (gene 2321) (UniProt P17948). Put plainly: NVS_ENZ_hVEGFR1: NovaScreen (NVS) Enzymatic Assay for human Vascular Endothelial Growth Factor Receptor 1 (VEGFR1) (AID 2283226). The method, boiled down:
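Kinase activity of recombinant human VEGFR1 was read by fluorescence after electrophoretic separation of product from substrate, 1 h post-dosing; initial duplicate single-point testing at 25 uM, followed by concentration-series follow-up, with DMSO as baseline.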

Assay [14] deals with Cytochrome P450 3A4 (Homo sapiens) (UniProt P08684). The assay is described as follows: NVS_ADME_hCYP3A4: NovaScreen (NVS) CYP450-related Enzyme Activity (ADME) Assay for human CYP3A4 (AID 2283110). The method, boiled down: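 Compounds screened in duplicate at 10 uM, with follow-up concentration-response for actives, against insect-cell-expressed recombinant enzyme. Activity read by fluorescence 0.33 h after dosing; loss of signal versus acetonitrile control indicates inhibition.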

Chain of human Ephrin type-A Receptor 1 (EphA1), EPHA1 (gene 2041) (P21709 whole entry, looked up): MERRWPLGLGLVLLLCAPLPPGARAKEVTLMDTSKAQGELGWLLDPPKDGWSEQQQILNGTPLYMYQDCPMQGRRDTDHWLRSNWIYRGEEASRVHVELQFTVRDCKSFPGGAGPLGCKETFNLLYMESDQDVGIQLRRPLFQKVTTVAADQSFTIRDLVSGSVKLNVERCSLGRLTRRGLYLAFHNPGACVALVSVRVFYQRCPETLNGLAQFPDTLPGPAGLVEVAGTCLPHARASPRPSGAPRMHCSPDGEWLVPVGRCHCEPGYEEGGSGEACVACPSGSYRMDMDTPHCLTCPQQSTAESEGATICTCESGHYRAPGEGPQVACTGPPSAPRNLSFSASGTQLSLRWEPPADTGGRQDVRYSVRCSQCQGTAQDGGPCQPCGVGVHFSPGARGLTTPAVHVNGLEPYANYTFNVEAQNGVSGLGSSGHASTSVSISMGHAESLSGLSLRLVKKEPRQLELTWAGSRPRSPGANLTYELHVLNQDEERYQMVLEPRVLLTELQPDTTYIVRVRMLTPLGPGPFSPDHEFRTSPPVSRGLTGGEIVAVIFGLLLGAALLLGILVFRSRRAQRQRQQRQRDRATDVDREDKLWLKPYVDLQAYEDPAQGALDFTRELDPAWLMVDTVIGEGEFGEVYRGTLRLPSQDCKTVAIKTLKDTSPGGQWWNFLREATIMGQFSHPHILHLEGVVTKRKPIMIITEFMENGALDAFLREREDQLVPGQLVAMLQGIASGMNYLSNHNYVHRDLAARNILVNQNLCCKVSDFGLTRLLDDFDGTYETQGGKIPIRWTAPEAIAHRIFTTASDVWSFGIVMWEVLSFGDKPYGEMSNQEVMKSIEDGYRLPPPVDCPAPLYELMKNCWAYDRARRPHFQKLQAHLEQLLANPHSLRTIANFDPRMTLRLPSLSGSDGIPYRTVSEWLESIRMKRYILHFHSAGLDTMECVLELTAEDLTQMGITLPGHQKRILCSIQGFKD
Chain of sheep Cyclooxygenase-1 (Cox1), PTGS1 (gene 443551) (P05979 whole entry, looked up): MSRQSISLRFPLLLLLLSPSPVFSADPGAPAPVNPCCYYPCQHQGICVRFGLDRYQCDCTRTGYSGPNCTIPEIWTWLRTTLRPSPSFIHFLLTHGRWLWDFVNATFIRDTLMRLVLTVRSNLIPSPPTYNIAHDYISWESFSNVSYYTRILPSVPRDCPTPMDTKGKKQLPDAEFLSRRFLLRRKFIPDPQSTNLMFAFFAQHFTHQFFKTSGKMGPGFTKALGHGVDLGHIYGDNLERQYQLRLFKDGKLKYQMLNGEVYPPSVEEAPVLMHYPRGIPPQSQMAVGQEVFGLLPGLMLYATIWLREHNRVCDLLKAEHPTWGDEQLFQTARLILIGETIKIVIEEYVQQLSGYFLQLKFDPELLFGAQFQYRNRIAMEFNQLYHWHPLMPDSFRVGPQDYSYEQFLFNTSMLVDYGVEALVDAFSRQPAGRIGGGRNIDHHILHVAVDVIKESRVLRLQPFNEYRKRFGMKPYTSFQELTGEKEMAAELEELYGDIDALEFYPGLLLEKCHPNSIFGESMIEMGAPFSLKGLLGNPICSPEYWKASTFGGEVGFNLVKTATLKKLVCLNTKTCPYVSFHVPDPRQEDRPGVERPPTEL
Chain of guinea pig Leukotriene D4 Receptor (LTD4), CYSLTR1 (gene 100135514) (Q2NNR5 whole entry, looked up): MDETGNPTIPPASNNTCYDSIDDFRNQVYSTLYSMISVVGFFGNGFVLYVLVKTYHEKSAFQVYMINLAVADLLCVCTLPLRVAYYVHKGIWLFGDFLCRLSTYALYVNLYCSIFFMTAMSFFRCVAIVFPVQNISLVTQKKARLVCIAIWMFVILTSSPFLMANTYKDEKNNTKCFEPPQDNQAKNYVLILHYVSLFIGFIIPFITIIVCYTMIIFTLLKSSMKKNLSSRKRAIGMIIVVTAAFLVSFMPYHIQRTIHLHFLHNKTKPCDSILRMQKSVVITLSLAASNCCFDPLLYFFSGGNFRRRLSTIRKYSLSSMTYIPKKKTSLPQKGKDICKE
Chain of human Matrix Metalloproteinase-9 (MMP9), MMP9 (gene 4318) (P14780 whole entry, looked up): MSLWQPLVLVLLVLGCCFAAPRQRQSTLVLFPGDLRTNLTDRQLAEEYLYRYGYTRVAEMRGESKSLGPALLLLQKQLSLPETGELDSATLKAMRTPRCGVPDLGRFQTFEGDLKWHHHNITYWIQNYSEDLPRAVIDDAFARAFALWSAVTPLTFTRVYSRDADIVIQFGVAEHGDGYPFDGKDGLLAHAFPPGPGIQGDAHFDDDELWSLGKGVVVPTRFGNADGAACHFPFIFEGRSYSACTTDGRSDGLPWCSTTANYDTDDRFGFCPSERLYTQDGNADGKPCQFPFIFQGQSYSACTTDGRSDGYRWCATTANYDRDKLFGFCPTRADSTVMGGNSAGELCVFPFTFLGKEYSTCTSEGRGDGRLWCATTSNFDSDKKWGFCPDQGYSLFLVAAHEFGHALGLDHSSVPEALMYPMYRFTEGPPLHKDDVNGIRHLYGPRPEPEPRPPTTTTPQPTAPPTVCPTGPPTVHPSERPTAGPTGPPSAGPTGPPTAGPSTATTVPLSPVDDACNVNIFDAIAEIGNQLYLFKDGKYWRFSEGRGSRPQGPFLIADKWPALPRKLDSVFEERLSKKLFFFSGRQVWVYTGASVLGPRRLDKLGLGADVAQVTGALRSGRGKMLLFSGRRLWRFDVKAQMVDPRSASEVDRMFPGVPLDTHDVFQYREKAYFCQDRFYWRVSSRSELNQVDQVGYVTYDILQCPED
Chain of human Phosphodiesterase 10 (PDE10), PDE10A (gene 10846) (Q9Y233 whole entry, looked up): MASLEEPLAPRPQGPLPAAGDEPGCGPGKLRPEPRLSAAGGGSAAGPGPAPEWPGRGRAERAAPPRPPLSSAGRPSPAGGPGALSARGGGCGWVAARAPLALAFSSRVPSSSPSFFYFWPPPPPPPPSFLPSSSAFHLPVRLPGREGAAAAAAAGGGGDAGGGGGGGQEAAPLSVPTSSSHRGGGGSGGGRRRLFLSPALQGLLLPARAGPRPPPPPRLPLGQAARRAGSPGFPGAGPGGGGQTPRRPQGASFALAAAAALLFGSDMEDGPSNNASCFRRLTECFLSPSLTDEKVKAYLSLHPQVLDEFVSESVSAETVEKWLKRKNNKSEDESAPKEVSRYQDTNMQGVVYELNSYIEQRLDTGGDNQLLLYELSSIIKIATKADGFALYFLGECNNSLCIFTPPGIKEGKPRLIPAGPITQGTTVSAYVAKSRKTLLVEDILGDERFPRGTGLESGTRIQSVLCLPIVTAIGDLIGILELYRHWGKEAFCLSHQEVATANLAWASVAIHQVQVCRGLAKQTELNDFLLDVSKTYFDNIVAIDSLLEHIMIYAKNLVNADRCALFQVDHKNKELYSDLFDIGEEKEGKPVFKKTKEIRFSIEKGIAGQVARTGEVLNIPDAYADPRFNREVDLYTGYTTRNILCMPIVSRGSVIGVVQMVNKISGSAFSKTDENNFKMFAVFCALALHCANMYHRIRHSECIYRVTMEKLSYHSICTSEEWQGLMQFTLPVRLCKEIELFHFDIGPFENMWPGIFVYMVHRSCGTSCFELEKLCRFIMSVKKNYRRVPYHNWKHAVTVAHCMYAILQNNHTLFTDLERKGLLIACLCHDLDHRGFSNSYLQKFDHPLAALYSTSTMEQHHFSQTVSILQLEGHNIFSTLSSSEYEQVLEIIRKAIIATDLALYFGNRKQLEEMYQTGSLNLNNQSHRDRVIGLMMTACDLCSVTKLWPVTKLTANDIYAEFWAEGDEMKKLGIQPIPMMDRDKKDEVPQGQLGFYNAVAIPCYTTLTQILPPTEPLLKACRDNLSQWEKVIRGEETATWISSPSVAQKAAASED
Chain of human Beta-secretase (BACE), BACE1 (gene 23621) (P56817 whole entry, looked up): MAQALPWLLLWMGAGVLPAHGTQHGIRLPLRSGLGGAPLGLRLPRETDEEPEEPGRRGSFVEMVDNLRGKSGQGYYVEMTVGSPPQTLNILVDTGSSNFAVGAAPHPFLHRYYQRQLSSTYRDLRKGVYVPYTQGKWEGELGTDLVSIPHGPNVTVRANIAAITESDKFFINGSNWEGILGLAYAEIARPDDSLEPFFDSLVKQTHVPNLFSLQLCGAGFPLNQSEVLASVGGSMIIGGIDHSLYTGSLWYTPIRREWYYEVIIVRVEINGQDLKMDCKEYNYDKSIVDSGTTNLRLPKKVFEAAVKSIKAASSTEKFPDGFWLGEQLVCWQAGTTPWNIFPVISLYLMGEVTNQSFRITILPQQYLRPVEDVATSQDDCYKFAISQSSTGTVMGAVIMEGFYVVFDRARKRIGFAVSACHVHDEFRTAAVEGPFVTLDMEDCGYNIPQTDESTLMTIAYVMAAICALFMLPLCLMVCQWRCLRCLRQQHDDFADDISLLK
Chain of human CYP19A1, CYP19A1 (gene 1588) (P11511 whole entry, looked up): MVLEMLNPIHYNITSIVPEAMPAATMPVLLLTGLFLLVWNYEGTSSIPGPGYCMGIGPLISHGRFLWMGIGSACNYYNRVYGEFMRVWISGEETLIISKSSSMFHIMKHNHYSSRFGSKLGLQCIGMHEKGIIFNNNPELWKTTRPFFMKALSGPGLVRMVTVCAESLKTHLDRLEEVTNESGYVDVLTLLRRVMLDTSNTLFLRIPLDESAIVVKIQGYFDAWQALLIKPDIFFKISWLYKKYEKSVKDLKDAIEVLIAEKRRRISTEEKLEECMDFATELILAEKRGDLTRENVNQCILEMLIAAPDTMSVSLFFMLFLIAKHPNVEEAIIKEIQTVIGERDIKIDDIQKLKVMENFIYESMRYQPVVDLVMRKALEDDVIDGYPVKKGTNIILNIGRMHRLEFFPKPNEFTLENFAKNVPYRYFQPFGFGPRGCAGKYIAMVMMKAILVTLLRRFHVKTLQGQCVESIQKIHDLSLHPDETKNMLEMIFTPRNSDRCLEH
Chain of human Dual Specificity Protein Phosphatase 3 (DUSP3), DUSP3 (gene 1845) (P51452 whole entry, looked up): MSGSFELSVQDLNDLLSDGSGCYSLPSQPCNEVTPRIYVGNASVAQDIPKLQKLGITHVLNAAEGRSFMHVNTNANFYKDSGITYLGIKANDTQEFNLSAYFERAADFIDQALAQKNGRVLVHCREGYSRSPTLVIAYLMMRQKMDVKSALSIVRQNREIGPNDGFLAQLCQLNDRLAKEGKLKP

For the molecule `CC1COc2ccccc2N1C(=O)C(Cl)Cl` (stereo not given), the outcome in [1], in assay [2], in [3] and in [5] was inactive. Besides, in assay [4], the AC50 is 10.3 µM (active).

For `CC1CCC(C(C)CS)CC1S` (stereo not given), the result in assay [1] and in [3] was inactive. For the same molecule, the half-maximal activity concentration (AC50) in assay [2] is 20 µM (active); in assay [4], 30.7 µM (active); in assay [6], 0.997 µM (active); in assay [7] it was 25 µM (active).

Take `CN(C)CCCN`: the molecule was classed as inactive in [8].

Consider `Cc1ccc(C(C)C)cc1O`, for which, in [8], the AC50 is 3.83 µM (active).

Regarding `CC(=O)/C=C/C1=C(C)CCCC1(C)C`, the result in assay [1], in assay [2], in assay [3], in [4] and in [9] was inactive.

Consider `O=C=NC1CCC(CC2CCC(N=C=O)CC2)CC1` (stereo not given), for which the AC50 in assay [1] is 13.3 µM (active); in [3], 33.5 µM (active); in assay [10] it was 8.32 µM (active); in assay [6], 2.17 µM (active). Moreover, the outcome in assay [2], in assay [4] and in [11] was inactive.

Take `Cc1ccc(O)c(C(C)(C)C)c1`: the AC50 in assay [1] was 35.8 µM (active); in assay [2] it was 32.8 µM (active); in [3] it was 32 µM (active); in assay [4], 31.9 µM (active). Moreover, the outcome in assay [9] was inactive.

In the case of `C#C[C@]1(O)CC[C@H]2[C@@H]3CCC4=Cc5oncc5C[C@]4(C)[C@H]3CC[C@@]21C`, the result in assay [1], in [2], in assay [3], in assay [4], in [5] and in [11] was inactive.

`Nc1cc([N+](=O)[O-])ccc1Cl`: the outcome in [1], in assay [2], in [3], in [4] and in [11] was inactive.

Consider `Cc1ccc(Nc2ccc(O)c3c2C(=O)c2ccccc2C3=O)cc1`, for which the result in [1], in assay [2], in [3] and in assay [4] was inactive. Moreover, the half-maximal activity concentration (AC50) in [10] is 6.25 µM (active); in assay [6], 2.18 µM (active).

As for `CC(CCO)CCCC(C)(C)O` (stereo not given), in assay [5], the outcome was inactive.

On to `CC(=O)OCc1ccc2c(c1)OCO2`, for which the AC50 in [5] is 8.23 µM (active). In addition, the molecule was called inactive in assay [11] and in assay [7].

Regarding `S=C(S)NCCNC(=S)S`, the AC50 in assay [12] is 0.161 µM (active).

Consider `CC(C)=CCO`, for which the molecule was classed as inactive in assay [7].

Turning to `CC(C)[C@@H]1CC[C@@H](C)CC1=O`, the result in assay [5] and in [7] was inactive.

In the case of `CCCCCC(CO)CCC` (stereo not given), in [7], the half-maximal activity concentration (AC50) is 0.00229 µM (active).

On to `CC1CCC2CC1C2(C)C` (stereo not given), for which the concentration at half-maximal activity (AC50) in assay [5] was 21.3 µM (active). Further, in assay [11], the molecule was classed as inactive.

Consider `CCCOCC(C)O` (stereo not given), for which the concentration at half-maximal activity (AC50) in assay [9] is 7.91 µM (active).

Take `Cc1ccc2ccccc2n1`: in assay [5], the molecule was called inactive. Also, the AC50 in assay [11] is 9.74 µM (active).

Take `COc1cc2ncnc(Nc3cccc(Cl)c3)c2cc1OC`: in [5], the molecule was classed as inactive. For the same molecule, the values for the half-maximal activity concentration (AC50) in assay [11] and in assay [13] were 2.52 µM (active) and 1.27 µM (active), respectively.

As for `COC(=O)OC`, the molecule was called inactive in assay [5] and in assay [11].

In the case of `CCCCO`, the call in assay [5] was inactive.

On to `CC1(C)[C@H]2CC[C@]1(C)[C@H](O)C2`, for which the outcome in assay [14] and in assay [5] was inactive.

On to `O=C(O)CN(CCN(CC(=O)O)CC(=O)O)CCN(CC(=O)O)CC(=O)O`, for which, in [7], the molecule was called inactive.

As to `CC(=O)OCCOC(C)=O`, in assay [6], the AC50 was 14.9 µM (active).

For the molecule `OC1C(O)C(O)C(O)C(O)C1O` (stereo not given), the outcome in assay [5] and in assay [11] was inactive.

`Clc1ccc(Cl)c(Cl)c1Cl`: the AC50 in assay [6] is 6.22 µM (active). In addition, the call in [9] was inactive.
